Laboratory results as given in PubChem BioAssay (Tox21).
Inconclusive results are not listed. Active and inactive are the calls of the source. Unless noted, calls come from the whole dose curve; as a rule, active = well fitted curve in the direction sought with a large enough effect in the repeat runs; inconclusive = weak or mixed curves; inactive = no such curve, though single readings can be large; an effect the other way counts as inactive or inconclusive.

What was measured:
[1] = qHTS assay to identify small molecule agonists of H2AX (AID 1224845; active = well fitted activation curve with a large enough effect in the signal ratio in the repeat runs, not every such curve was filed as active; the % refers to the signal ratio)
How it was run: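 Phospho-H2AX Ser139 measured by HTRF (ex 320 nm; em 665 and 620 nm) after 24 hr antibody incubation. Compounds, 15 concentrations, 0.76% DMSO, were applied to CHO-K1 cells for 3hr at 37C before lysis.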

[2] = qHTS assay to identify small molecule agonists of the hypoxia (HIF-1) signaling pathway (AID 1224846; active = well fitted activation curve with a large enough effect in the signal ratio in the repeat runs, not every such curve was filed as active; the % refers to the signal ratio)
How it was run: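 A low-serum medium (0.5% dialyzed FBS) holding 2,000 HRE-bla ME-180 cells per well is preincubated for 5 hrs, dosed with compounds by pintool, and kept a further 17 hrs at 37C, 5% CO2 before CCF4-AM FRET detection of beta-lactamase.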

[3] = qHTS assay to identify small molecule agonists of H2AX - cell viability counter screen (AID 1224847; calls by dose curve; note: top concentration of the series differs between compounds; nearly all actives have a fitted effect of over 30% in size)
How it was run: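 Compounds tested at 15 concentrations were incubated 3 hr at 37C with wild-type CHO-K1 cells; cellular ATP-based luminescence (CellTiter-Glo) indicated viability.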

[4] = qHTS RealTime-Glo MT Cell Viability Assay in HepG2 cells - 24 hour (AID 1224867); note: nearly all actives have a fitted effect of over 50% in size
How it was run: (§1)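 Compound treatment began 5 h after plating HepG2 cells (600/well) with NanoLuc luciferase and prosubstrate. Plates stayed at 37 C for 40 h; luminescence was captured at six time points, 0 h through 40 h.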

[5] = qHTS RealTime-Glo MT Cell Viability Assay in HEK293 cells - 32 hour (AID 1224868); note: nearly all actives have a fitted effect of over 50% in size; note: potency is the fitted concentration of half-maximal effect; for activity change, negative = cytotoxic: top concentration of the series differs between compounds
How it was run: (§2)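 Quantitative high-throughput screen of the Tox21 10K library in HEK293: cells and RealTime-Glo reagents plated together, compound added at 5 h, luminescence monitored through 40 h at 37 C.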

[6] = A CellTox Green Cytotoxicity Assay to monitor cytotoxicity in HEK293 cells - 0 hour (AID 1224869); note: nearly all actives have a fitted effect of over 50% in size
How it was run: (§3)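 Fluorescence intensity, read at 0, 8, 16, 24, 32 and 40 h of compound treatment, reflected dye binding to DNA of dead HEK293 cells; compounds (23 nL, DMSO) were added 5 h after plating cells with reagent.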

[7] = qHTS RealTime-Glo MT Cell Viability Assay in HepG2 cells - 40 hour (AID 1224870); note: nearly all actives have a fitted effect of over 50% in size
How it was run: (§4)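 Real-time viability: cells seeded at 600 per well together with NanoLuc and cell-permeant prosubstrate, compounds added after 5 h incubation. Luminescence tracked at 0, 8, 16, 24, 32 and 40 h of exposure.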

[8] = A CellTox Green Cytotoxicity Assay to monitor cytotoxicity in HEK293 cells - 40 hour (AID 1224871); note: nearly all actives have a fitted effect of over 45% in size
How it was run: as §3

[9] = qHTS RealTime-Glo MT Cell Viability Assay in HEK293 cells - 16 hour (AID 1224872); note: nearly all actives have a fitted effect of over 50% in size; note: potency is the fitted concentration of half-maximal effect; for activity change, negative = cytotoxicity: top concentration of the series differs between compounds
How it was run: as §2

[10] = qHTS RealTime-Glo MT Cell Viability Assay in HepG2 cells - 8 hour (AID 1224873); note: nearly all actives have a fitted effect of over 55% in size
How it was run: as §4

[11] = qHTS RealTime-Glo MT Cell Viability Assay in HEK293 cells - 40 hour (AID 1224874); conditions: RealTime-Glo luminescence; max response: active compounds read low; note: nearly all actives have a fitted effect of over 50% in size; note: potency is the fitted concentration of half-maximal effect
How it was run: (§5)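 Viable HEK293 cells reduce a cell-permeant prosubstrate; the product diffuses out and is consumed by NanoLuc in the medium to give light. Compounds went in after a 5 h incubation and plates were read over the treatment course.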

[12] = A CellTox Green Cytotoxicity Assay to monitor cytotoxicity in HEK293 cells - 24 hour (AID 1224875); note: nearly all actives have a fitted effect of over 45% in size
How it was run: as §3

[13] = A CellTox Green Cytotoxicity Assay to monitor cytotoxicity in HepG2 cells - 16 hour (AID 1224876); note: nearly all actives have a fitted effect of over 45% in size
How it was run: (§6)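 Using 1536-well format, dye-containing HepG2 suspension was seeded, allowed 5 h at 37 C/5% CO2, dosed by pintool with compounds, positive and negative controls, and imaged for fluorescence across 40 h.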

[14] = qHTS RealTime-Glo MT Cell Viability Assay in HepG2 cells - 32 hour (AID 1224877); note: nearly all actives have a fitted effect of over 55% in size
How it was run: as §1

[15] = A CellTox Green Cytotoxicity Assay to monitor cytotoxicity in HepG2 cells - 24 hour (AID 1224878); note: nearly all actives have a fitted effect of over 45% in size; note: potency is the fitted concentration of half-maximal effect
How it was run: as §6

[16] = A CellTox Green Cytotoxicity Assay to monitor cytotoxicity in HepG2 cells - 40 hour (AID 1224879); note: nearly all actives have a fitted effect of over 40% in size; note: potency is the fitted concentration of half-maximal effect
How it was run: as §6

[17] = qHTS RealTime-Glo MT Cell Viability Assay in HEK293 cells - 0 hour (AID 1224880)
How it was run: as §5

[18] = A CellTox Green Cytotoxicity Assay to monitor cytotoxicity in HEK293 cells - 32 hour (AID 1224881); note: nearly all actives have a fitted effect of over 40% in size
How it was run: as §3

[19] = qHTS assay to identify small molecule agonists of the estrogen related receptor (ERR) signaling pathway from Tox21 library (AID 1224849; calls by dose curve; note: nearly all actives have a fitted effect of over 15% in size); conditions: ERR reporter cell line, ONE-Glo luciferase, 18 h; at 92.4 µM (top of the series) unless noted
How it was run: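 Screening used an NTP-provided ERR luciferase cell line. Compounds in DMSO were added 6 h after seeding and left 18 h at 37 C before a 30 min ONE-Glo step and luminescence reading.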

[20] = qHTS assay to identify small molecule antagonists of the estrogen related receptor (ERR) signaling pathway from Tox21 library (AID 1224848); note: nearly all actives have a fitted effect of over 50% in size; note: potency is the fitted concentration of half-maximal effect
How it was run: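 Reading was by luminescence 30 min after ONE-Glo addition. Before that, ERR cells at 2,000 per well had rested 6 h at 37 C/5% CO2 and then received pin-tooled compounds in DMSO for 18 h at 37 C.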
% is set by controls: 0 for no effect and ±100 for the full control effect.

CCOCC(O)COc1ccc(NC(=O)CC[S+](C)C)cc1 (stereo not given)
inactive: Potency [1] | Potency [2] | Potency [3] | Potency [4] | Potency [5] | Potency [6] | Potency [7] | Potency [8] | Potency [9] | Potency [10] | max response [11] 1.67% | Potency [12] | Potency [13] | Potency [14] | Potency [15] | Potency [16] | Potency [17] | Potency [18]

CN(C)C(=O)NC1(c2ccccc2)CCN(CC[C@@]2(c3ccc(F)c(F)c3)CN(C(=O)c3ccccc3)CCO2)CC1
inactive: Potency [1] | Potency [2] | Potency [3] | activity change, positive = activation [19] -22.6% | Potency [4] | Potency [6] | Potency [7] | Potency [8] | Potency [10] | Potency [12] | Potency [13] | Potency [14] | Potency [15] | Potency [17] | Potency [18]

O=C(O)CC(=O)C(=O)O
inactive: Potency [1] | Potency [2] | Potency [3] | Potency [4] | Potency [5] | Potency [6] | Potency [7] | Potency [8] | Potency [9] | Potency [10] | max response [11] -2.18% | Potency [12] | Potency [13] | Potency [14] | Potency [15] | Potency [16] | Potency [17] | Potency [18]

CC(CSC(=O)c1ccccc1)C(=O)N1C[C@@H](Sc2ccccc2)C[C@H]1C(=O)O (stereo not given in full)
inactive: activation (H2AX phosphorylation) [1] 0.449% [at 31.6 µM] | activation [2] 0.628% [at 15.8 µM] | activity change, negative = cytotoxicity [3] 1.45% [at 31.6 µM] | activity, negative = inhibition [20] -0.558% [at 19 µM] | activity change, positive = activation [19] -0.059% [at 19 µM] | activity change, negative = cytotoxic [5] -4.06% [at 15.8 µM] | cytotoxicity [6] -0.576% [at 15.8 µM] | activity change, negative = cytotoxic [7] 2.68% [at 15.8 µM] | cytotoxicity increase [8] 1.14% [at 15.8 µM] | activity change, negative = cytotoxicity [9] -4.93% [at 15.8 µM] | viability change, negative = cytotoxic [10] 1.39% [at 15.8 µM] | max response [11] -5.01% | activity change [12] 3.46% [at 15.8 µM, active compounds read high] | cytotoxicity increase [13] -2.05% [at 15.8 µM] | activity change, negative = cytotoxic [14] 4.17% [at 15.8 µM] | cytotoxicity [15] -1.93% [at 15.8 µM] | cytotoxicity increase [16] -0.523% [at 15.8 µM] | activity change, negative = cytotoxicity [17] -6.47% [at 15.8 µM] | cytotoxicity increase [18] 1.09% [at 15.8 µM]

C=C(C)C(=O)OCC
inactive: Potency [1] | Potency [2] | Potency [3] | Potency [20] | activity change, positive = activation [19] 5.74% | Potency [5] | Potency [6] | Potency [7] | Potency [8] | Potency [9] | Potency [10] | max response [11] 2.67% | Potency [12] | Potency [13] | Potency [14] | Potency [15] | Potency [16] | Potency [17] | Potency [18]

CCCCCCOC(=O)NC(=N)c1ccc(NCc2nc3cc(C(=O)N(CCC(=O)OCC)c4ccccn4)ccc3n2C)cc1
inactive: Potency [1] | Potency [2] | Potency [3] | activity change, positive = activation [19] -64.4% [at 42.5 µM] | Potency [6] | Potency [7] | Potency [8] | Potency [12] | Potency [13] | Potency [18]
active: Potency [20] 13.3 µM | Potency [5] 10.7 µM | Potency [9] 9.52 µM | Potency [11] 10.7 µM | Potency [15] 23.9 µM | Potency [16] 23.9 µM
